# Shown are actives, neighbours in structure and some others; about 7.5% of the full set was active somewhere.
# FBPA Giardia inh: qHTS Assay for Inhibitors of Fructose-1,6-bisphosphate Aldolase from Giardia Lamblia; A8B2U2; purified Giardia FBPA; Potency, µM (top dose mostly 59.6 µM), usual class: inhibitors; 0.71% of 290,000 active; AID 2451, 2010; note: nearly all actives have a fitted effect of over 55% in size
# Target sequence (A8B2U2 whole entry, looked up): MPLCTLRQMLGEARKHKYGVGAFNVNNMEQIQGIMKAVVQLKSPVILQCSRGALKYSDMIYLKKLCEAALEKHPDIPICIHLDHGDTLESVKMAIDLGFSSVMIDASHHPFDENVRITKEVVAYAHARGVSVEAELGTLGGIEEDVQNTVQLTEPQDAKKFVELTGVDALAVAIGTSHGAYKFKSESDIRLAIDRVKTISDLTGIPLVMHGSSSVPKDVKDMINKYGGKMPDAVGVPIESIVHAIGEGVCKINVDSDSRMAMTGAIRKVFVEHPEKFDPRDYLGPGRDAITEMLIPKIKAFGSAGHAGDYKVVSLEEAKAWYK
#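 40 nM FBPA preincubated 10 min at RT with compound (up to 57.5 uM final), then substrate plus GAPDH/TPI/NAD/arsenate coupling and diaphorase/resazurin added. Fluorescence read after 20 min at RT, 525/598 nm.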
# FMDV inh: High Throughput Screening for Foot and Mouth Disease Virus Antivirals | 1.2% of 410,000 active | FMDV antiviral cell-based qHTS | Potency, µM (series often up to 57.9 µM), most hits filed as inhibitors; calls by dose curve; tested in HEK293T cells; note: read-out not given here; nearly all actives have a fitted effect of over 45% in size
# Vaccinia Venus: qHTS for Stage-Specific Inhibitors of Vaccinia Orthopoxvirus: Venus Reporter Primary qHTS; Vaccinia virus Venus reporter expression, fluorescence; Potency, µM (top dose mostly 36.5 µM), usual class: inhibitors; 0.46% of 330,000 active; calls by dose curve; tested in A549 cells; note: nearly all actives have a fitted effect of over 30% in size
# HCMV inh: qHTS Assay for inhibitors of the human cytomegalovirus (HCMV); HFF cells, HCMV-luciferase reporter, 72 h; hits give low values; activity change, negative = inhibition, % at 57.5 µM; 4.5% of 410,000 active; AID 1259415, 2018; in the data active = activity change below about -60%; inconclusive = no clear call, values can overlap the other calls; inactive = above about -39%
#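 Compounds were evaluated in HFFs infected with an HCMV luciferase reporter virus (MOI 1 PFU/cell). Luciferase in lysates collected 72 h post infection served as the replication measure.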
# VACV mCherry inh: qHTS for Stage-Specific Inhibitors of Vaccinia Orthopoxvirus: mCherry Reporter Primary qHTS; Vaccinia virus mCherry reporter infection, fluorescence; Potency, µM (doses to about 36.5 µM), hits mostly inhibitors; 0.63% of 310,000 active; AID 720579, 2013; calls by dose curve; tested in A549 cells; note: nearly all actives have a fitted effect of over 35% in size
# HCV inhibitor: qHTS Assay for Inhibitors of Hepatitis C Virus (HCV); Huh7.5.1 HCVcc-Cre infection, luciferase reporter, 44 h; Potency, µM (highest dose often 41.8 µM), usual class: inhibitors; 3.4% of 340,000 active
#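 Infectious HCV cell culture screen: compound-treated cells (1,000/well, pre-plated 4 h) are infected with HCVcc-Cre at roughly 0.5 moi and grown 44 h. Infection is quantified by luciferase signal after 15 min substrate incubation at room temperature.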
# HCV inh confirm: qHTS Assay for Inhibitors of Hepatitis C Virus (HCV): Confirmation Assay for Cherry-picked Compounds. HCVcc-Cre infectious virus cell assay, luciferase, inhibition. 78% of 640 active. Potency, µM (top dose mostly 41.8 µM), hits mostly inhibitors. shares compounds with HCV inhibitor; note: nearly all actives have a fitted effect of over 80% in size
# HCV host tox: qHTS Assay for Inhibitors of Hepatitis C Virus (HCV): Cytotoxicity Counterscreen for Cherry-picked Compounds; AID 720576, 2013; HCV host cell line cytotoxicity counterscreen; 22% of 640 active; Potency, µM (top dose mostly 41.8 µM), usual class: inhibitors; shares compounds with HCV inhibitor;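 note: 44 h compound exposure; nearly all actives have a fitted effect of over 55% in size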
# A number is an active result; i = inactive; ? = inconclusive; nt = no result shown; ! = not confirmed by another sample. Unless noted, calls come from the whole dose curve; as a rule, active = well fitted curve in the direction sought with a large enough effect; inconclusive = small, poorly fitted or top-dose-only effect, or another doubt; inactive = no such curve, though single readings can be large; an effect the other way counts as inactive or inconclusive.
SMILES,FBPA Giardia inh,FMDV inh,Vaccinia Venus,HCMV inh,VACV mCherry inh,HCV inhibitor,HCV inh confirm,HCV host tox
O=C(Nc1ccccc1)NC1CCS(=O)(=O)C1 (centres undefined),i,i,i,i,nt,i,nt,nt
COC(=O)c1ccc2c(c1)C(C)(C)C(/C=C/c1ccc(O)cc1)=[N+]2C,i,10µM,nt,-102,nt,2.2µM,5µM,8.9µM
CSc1ccc(CN(C)Cc2cc(=O)oc3c(C)c(C)ccc23)cc1,i,?,nt,i,nt,?,nt,nt
Cc1nn(CC(=O)NCCCN2CCC(N3CCCCC3)CC2)c(=O)c2cc(-c3ccccc3)nn12,i,i,nt,?,nt,4µM,25µM,i
Cc1cccc(C)c1NC(=O)C(c1ccccc1)n1c(-c2ccccc2)nc2ccccc21 (centres undefined),nt,i,i,i,i,nt,nt,nt
CCc1ccc(NC(=O)CSc2nc3n[nH]c(C)c3c(=N)n2-c2cccc(OC)c2)cc1,i,i,nt,i,nt,7.1µM,14µM,i
COc1ccc(OC)c(CCNC(=O)c2ccc3c(c2)N(Cc2ccccc2)CCS3)c1,nt,i,i,i,i,?,nt,nt
COc1ccc(-c2cc(-c3ccccc3)c(C#N)c(SCC(=O)Nc3ncc(C)s3)n2)cc1,i,i,i,i,i,4.5µM,20µM,i
N#Cc1ccsc1NC(=O)C1CCN(S(=O)(=O)c2cccs2)CC1,nt,i,i,i,i,i,nt,nt
CCCCC(=O)N(C)c1c(C)nc2ccc(C(=O)N3CCN(c4ccccc4)CC3)cn12,nt,i,i,i,i,nt,nt,nt
Cc1ccc(C(=O)N2CC(C)SC2=Nc2cccc(S(=O)(=O)N(C)C)c2)cc1 (centres undefined),i,i,?,i,?,i,nt,nt
CCC(=O)N(Cc1ccco1)c1nc(-c2ccccc2)cs1,i,i,nt,i,nt,?,?,i
CCn1c(Cl)c(C=O)s/c1=N\S(=O)(=O)c1ccccc1,i,?,?,?,?,3.2µM,20µM,11µM
CC#CCOC(=O)c1c(C)nc2sc3c(c2c1N)CCC(O)C3 (centres undefined),i,?,i,?,i,7.1µM,22µM,?
O=c1c(-c2nnc(SCc3ccc(Cl)cc3)o2)cccn1Cc1ccccc1,i,i,nt,?,nt,3.5µM,13µM,?
CCN(CC)CCCNC(=O)c1cc(-c2ccc(Cl)cc2)on1,i,i,nt,i,nt,8.9µM,22µM,i
CNc1nc(N/N=C/c2cc3c(cc2[N+](=O)[O-])OCO3)nc(Nc2ccccc2)n1,i,?,nt,-99,nt,1µM,14µM,31µM
COc1ccc(NC(=S)NCCSc2ccc(Cl)cc2)c(OC)c1,i,i,i,i,?,5.6µM,25µM,i
Cc1ccc(-n2nnnc2SCC(=O)Nc2sccc2C#N)cc1,i,i,i,i,i,i,nt,nt
Cc1c(C(=O)NCC2COc3ccccc3O2)oc2ccc(S(=O)(=O)N3CCOCC3)cc12 (centres undefined),i,?,i,i,i,5.6µM,18µM,i
S=C(c1ccc(-c2ccc(Cl)c(Cl)c2)o1)N1CCOCC1,i,nt,i,nt,i,?,14µM,i
C/C(=N/Nc1nc(-c2ccccc2)cc(-c2ccc(F)cc2)n1)c1cccc(N)c1,i,i,?,i,22µM,8.9µM,14µM,?
C=C(C(=O)O)C(CCCCCC)C(=O)O (centres undefined),?,i,i,i,i,0.63µM,i,i
O=C(NCCc1nnc2n1CCN(Cc1ccc(F)cc1)CC2)c1ccco1,nt,i,i,nt,i,nt,nt,nt
O=C(CCc1nnc2n(Cc3ccc(Cl)cc3)c(=O)c3ccccc3n12)N1CCN(c2ccccn2)CC1,i,?,i,nt,i,3.5µM,4µM,i
SMILES,FBPA Giardia inh,FMDV inh,Vaccinia Venus,HCMV inh,VACV mCherry inh,HCV inhibitor,HCV inh confirm,HCV host tox
N#Cc1c(C(F)(F)F)cc(-c2cccc(Cl)c2)[nH]c1=O,i,?,?,i,i,i,nt,nt
CCOc1ccc(NC(=O)CC2C(=O)N(c3cccc(C)c3)C(=O)N2Cc2cccs2)cc1 (centres undefined),nt,i,i,i,i,nt,nt,nt
CC(=O)c1cccc(NC(=O)CSc2nc3ccccc3nc2Cc2ccc(F)cc2)c1,nt,i,i,i,i,nt,nt,nt
O=C(CC1C[C@H](C(=O)N2CCCCC2)[C@@]2(CCc3ccccc3)c3[nH]c4ccccc4c3CCN2C1=O)NCc1ccco1 (some centres undefined),nt,i,?,i,i,i,nt,nt
CCN(CC)S(=O)(=O)c1ccc(Oc2ccc(S(=O)(=O)N(CC)CC)cc2)cc1,i,?,nt,i,nt,2.8µM,2.5µM,2.8µM
CCn1c(=O)c2cc(C(=O)Nc3ccccc3OC)sc2c2ccccc21,i,i,nt,i,nt,?,14µM,i
CCOc1ccc(CCNC(=O)C2CCN(Cc3nc(-c4ccc(OC)c(OC)c4)oc3C)CC2)cc1OCC,nt,i,i,i,i,nt,nt,nt
O=C(c1ccc(F)cc1)N1CC(=O)N2[C@H](CO)[C@H](c3ccc(Br)cc3)[C@@H]2C1,nt,nt,nt,i,nt,nt,nt,nt
CCn1c(SCC(=O)c2ccccc2)nc2c(c1=O)SC(C)C2 (centres undefined),i,i,i,i,i,?,?,i
CCOC(=O)c1cccc(NC(=O)Nc2ccc3c(c2)C(=O)OC3)c1,i,i,i,?,i,i,nt,nt
Cc1ccc(S(=O)(=O)Nc2ccc(NC(=O)c3cccs3)cc2)cc1,i,i,i,i,?,?,nt,nt
COc1cccc(NC(=O)CCc2nc(-c3ccccc3F)no2)c1,i,i,i,i,i,?,nt,nt
C=CCNc1nc(N)c([N+](=O)[O-])c(Nc2ccccc2OC)n1,i,i,i,i,i,6.3µM,22µM,i
COc1ccc(CNc2cccc3[nH]c(C(F)(F)F)nc23)cc1OC,?,i,i,i,i,5.6µM,22µM,i
Cc1cccc(NC(=O)c2ccc(N3CCCCC3)c([N+](=O)[O-])c2)n1,i,i,i,i,i,i,nt,nt
COc1ccc(CNc2nc(-c3ccc(C(=O)N(C)C)cc3)nc3ccccc23)c(OC)c1,i,i,i,nt,i,nt,nt,nt
NC(N)=NC(N)=NCCc1ccccc1,i,i,?,-82,i,3.2µM!,2.8µM,?
CC[C@@]1([C@@H]2O[C@@H]([C@H]3O[C@@](O)(CO)[C@H](C)C[C@@H]3C)C[C@@H]2C)CC[C@H]([C@]2(C)CC[C@]3(C[C@H](O)[C@@H](C)[C@@H]([C@@H](C)[C@@H](OC)[C@H](C)C(=O)O)O3)O2)O1 (stereo in doubt),nt,i,?,nt,i,nt,nt,nt
CCC(C)c1ccc(NC(=O)C2CCN(c3ncccn3)CC2)cc1 (centres undefined),i,i,nt,i,nt,?,nt,nt
O=C(COC(=O)C1=Cc2ccccc2OC1)NCc1ccc(F)cc1,nt,i,i,nt,i,i,nt,nt
CCn1nc(/C=C/c2ccccc2)nc2c(=O)n(C)c(=O)nc1-2,i,2.5µM,2.8µM,-96,2.5µM,2.5µM,5.6µM,7µM

# Compound activity from PubChem BioAssay.
